Rows were chosen to be rich in hits. Some 10% of all compounds tested hit in one or more screens of this group.
Pf growth 48h = Primary qHTS for delayed death inhibitors of the malarial parasite plastid, 48 hour incubation; 310,000 compounds, 5.9% hits; Potency, µM (top dose mostly 28.7 µM), inactives show at the highest dose activity change, negative = inhibition, most hits filed as inhibitors; AID 504832, 2011; P. falciparum luciferase growth in erythrocytes, 48 h; note: % is set by controls: 0 for no effect and ±100 for the full control effect
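Luciferase-expressing parasites in RBCs, 2% Hct / 0.1% parasitemia final; RPMI 1640 + 0.5% Albumax; 37 C, 5% CO2, one generation; luminescence read-out, lower signal = inhibition.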
Pf growth 96h = Primary qHTS for delayed death inhibitors of the malarial parasite plastid, 96 hour incubation. P. falciparum luciferase reporter growth, 96 h. 320,000 compounds, 6.9% hits. Potency, µM (top dose mostly 28.7 µM), without a hit: top-dose activity change, negative = inhibition, hits mostly inhibitors; note: % is set by controls: 0 for no effect and ±100 for the full control effect
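Delayed-death screen, second-generation endpoint: infected erythrocytes, 2% hematocrit, 0.05% parasitemia final; 96 hours at 37 C, 5% CO2; luciferase detection reagent; luminescence decrease equals reduced growth.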
NS1 function inh = qHTS Assay for Inhibitors of Influenza NS1 Protein Function. Potency, µM (highest dose often 46.1 µM), for the others: top-dose activity, positive = more growth. 270,000 compounds, 0.4% hits; calls by dose curve; note: actives are rising curves; nearly all actives have a fitted effect of over 50% in size
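OD600 was taken as the measure of yeast growth restored by compound in an NS1-expressing S. cerevisiae strain. Cells had been washed out of glucose medium and diluted 1:100 into galactose -URA medium, pH 6.0.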
SARS PLP yeast = qHTS of Yeast-based Assay for SARS-CoV PLP; S. cerevisiae expressing SARS-CoV PLpro, growth rescue; 330,000 compounds, 0.19% hits; AID 485353, 2010; Potency, µM (doses to about 32.9 µM), for inactives: top-dose activity, positive = growth rescue, most hits filed as activators; calls by dose curve; note: 0% is about no effect; nearly all actives have a fitted effect of over 55% in size
An asterisk follows results filed as active; ? = inconclusive; / = not tested or not shown; [ ] = dose if it differs, or a comment. Unless noted, calls come from the whole dose curve; as a rule, active = well fitted inhibition curve with a large enough effect; inconclusive = small, poorly fitted or top-dose-only effect, or another doubt; inactive = no such curve, though single readings can be large or run the other way. Potency is the fitted concentration of half-maximal effect.

SMILES	Pf growth 48h	Pf growth 96h	NS1 function inh	SARS PLP yeast
COc1ccc(C2SCC(=O)N2c2ccc(F)cc2)cc1 (stereo unspecified)	13%	2.6µM*	2%	2%
Cc1ccc(S(=O)(=O)N2CCN(C(=O)CN3C(=O)c4ccc([N+](=O)[O-])cc4C3=O)CC2)cc1C	-13%	-21%	/	2%
Cc1cc(NC(=O)CSCC(=O)N(c2cccc(Cl)c2)C(C(=O)NC2CCCCC2)c2ccc(O)c(O)c2)no1 (stereo unspecified)	?	9.3µM*	5%	-18%
CCOc1ccc(NC(=O)COC(=O)CN2CCCCCC2=O)cc1	/	/	/	2%
COC(=O)C1=CN(Cc2ccc(F)cc2)C=C(C(=O)OC)C1c1cc(OC)c(OC)c(OC)c1	1.3µM*	-28%	-3%	2%
CC(=O)c1cn(CCOc2ccccc2C)c2ccccc12	3.3µM*	0%	-21%	0%
O=S(=O)(NCC1CCCO1)c1cnc(Cl)c(Br)c1 (stereo unspecified)	-25%	-14%	15%	1%
CC(C)Cc1nc(Nc2ccccc2C#N)c2nnn(Cc3ccccc3)c2n1	?	?	5%	-5%
CN1C(=O)C(=O)N(CC(=O)Nc2ccccc2OC(F)F)C1=O	-1%	7%	/	-1%
COc1ccccc1CNC(=O)CCN1C(=O)COc2ccc(C)cc21	3%	6%	-5%	2%
O=C(CCc1ccccc1)Nc1ccc(S(=O)(=O)N2CCOCC2)cc1	?	9%	-1%	1%
CCN(CC)S(=O)(=O)c1cccc(C(=O)OCC(=O)NCc2ccccc2OC)c1	?	15%	/	-1%
Oc1ccc(C2Nc3cccc4cccc(c34)N2)c(O)c1	6.6µM*	1.5µM*	4%	-10%
COc1ccc(F)cc1C(=O)C1CCCN(Cc2c[nH]c3ccccc23)C1 (stereo unspecified)	?	13µM*	6%	0%
CC(=O)Nc1ccc(NC(=O)C(C)Oc2ccc(C)nc2[N+](=O)[O-])cc1 (stereo unspecified)	5%	-27%	/	5%
CC(C)CC(c1nnnn1Cc1cccs1)N1CCN(c2nc3ccccc3s2)CC1 (stereo unspecified)	12µM*	1%	7%	-20%
Fc1ccccc1N1CCN(C(c2ccccn2)c2nnnn2C2CCCCC2)CC1 (stereo unspecified)	10µM*	-6%	-57%	-5%
COc1ccccc1N1CCN(C(=O)c2ccccc2Oc2ccccc2)CC1	13µM*	?	-43%	12%
Cc1ccc(NC2(c3nnnn3-c3c(C)cccc3C)CCCCC2)cc1	13µM*	?	20%	-88%
Cc1c(NC(=O)CSc2nc(N)cc(N)n2)c(=O)n(-c2ccccc2)n1C	-20%	-17%	/	10%
CC(C)(C)OC(=O)N1CCC(NC(=O)c2nc[nH]c2C(=O)N2CCN(C(=O)OC(C)(C)C)CC2)CC1	10µM*	?	/	-9%
CC1CCc2sc(C(=O)N3CCC(C(N)=O)CC3)cc2C1 (stereo unspecified)	277%	363%	/	-24%
COc1ccc(C(=O)NC(=S)N2CCN(c3ccc([N+](=O)[O-])cc3)CC2)cc1	0%	22%	13%	?
O=C(CCc1nc2ccccc2s1)N1CCN(S(=O)(=O)c2cccs2)CC1	?	13µM*	-8%	-3%
COc1ccccc1CN1CC(C(=O)NCc2cnn(C)c2)CCC1=O (stereo unspecified)	10%	6.6µM*	11%	-1%
CN1CCN(CC(O)c2ccccc2)CC1 (stereo unspecified)	9%	35%	12%	8%
O=C(N/N=C/c1cccc2ccccc12)c1ccccc1Cl	-7%[0.00184 µM]	29%	-44%	-4%
O=[N+]([O-])c1ccc(Cl)cc1CNc1ccc(F)c(F)c1	3%	8.3µM*	-36%	-16%
CSC1=N/C(=C/c2cccnc2)C(=O)N1Cc1ccccc1	1%	18%	4%	-2%
Cc1ccc(S(=O)(=O)N2CCN(c3ccc4nnc(-c5ccccc5)n4n3)CC2)cc1	/	?	7%	5%

Compound activity as filed in PubChem.
